The whole screen tested about 1,500 compounds, of which about 460 (31%) were called active. Not shown: some 1% with an inconclusive outcome.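 Rule for the calls: active = curve reaches 40% activation over neutral controls at an AC40 no higher than the top valid tested concentration; inconclusive = no clear call, values can overlap the other calls; inactive = signal moving opposite to the expected increase, and the rest.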 Not all results are given here. Measured potencies and affinities stand elsewhere.
Test: GLuc-reported insulin release enhancers, glucose-stimulated beta cells – cell-based, INS-1E, Gaussia luciferase, luminescence, cherry-pick, set 2, dose response (AID 977607);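 note: 0% = median of the plate neutral control wells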
Details: INS-1E GLuc insulin secretion reporter, 2-3 h, stronger effect = higher value; at 35 µM, 100% = signal doubled over neutral wells unless noted

Max activation, inactive:
CN(Cc1ccccc1)c1ncnc2[nH]ncc12 19.1% [at 3.8 µM, 100% = signal doubled over neutral wells]
Nn1c(C2CCCCC2)nc2ccccc2c1=O -24.8% [at 0.42 µM, 100% = signal doubled over neutral wells]
CC(O)c1nc2ccccc2n1C1CCCCC1 (configuration not stated) -13.8% [at 3.8 µM, 100% = signal doubled over neutral wells]
O=C(O)COc1ccc2c3c(c(=O)oc2c1)CCC3 -18%
CCOC(=O)Cc1cc(=O)n2[nH]c(-c3ccc(C)cc3)cc2n1 26.5% [at 0.015 µM, 100% = signal doubled over neutral wells]
O=C(CCS(=O)(=O)c1ccc(Cl)cc1)Nc1ccc(N2CCOCC2)cc1 26.5% [at 0.0016 µM, 100% = signal doubled over neutral wells]
CCOc1ccc(CCNC(=O)CCC(=O)c2cccs2)cc1OCC -10.4% [at 0.0016 µM, 100% = signal doubled over neutral wells]
CCOc1cccc2cc(C(=O)Nc3cc(C)on3)c(=O)oc12 -15.3% [at 0.42 µM, 100% = signal doubled over neutral wells]
O=C(NCCc1ccccc1)c1cc(-c2ccc3c(c2)OCO3)on1 -16.8% [at 0.015 µM, 100% = signal doubled over neutral wells]
C=CCNC(=O)c1cc(-c2ccc3c(c2)OCO3)on1 -23.5%
CC(=O)Cc1nsc(NC(=O)c2ccc(-c3cccc(Cl)c3)o2)n1 -41.3%
CCc1cc2c(COC(=O)c3cccc(S(C)(=O)=O)c3)cc(=O)oc2cc1O -21.8%
COCCNc1nc(NCCCN2CCCC2=O)c2sccc2n1 -21.2% [at 0.005 µM, 100% = signal doubled over neutral wells]
CN(C)c1ncnc2sc(-c3ccccc3)cc12 75.3%
CCOC(=O)c1cnc2c(cnn2C)c1Oc1ccc(OC)cc1 -8.37% [at 0.135 µM, 100% = signal doubled over neutral wells]
C=C(C)n1c(=O)n(Cc2ccccc2C)c2ccccc21 -20.9% [at 0.0016 µM, 100% = signal doubled over neutral wells]
COc1ccc(CC(=O)OCC(=O)N2CCc3ccccc32)cc1OC -17.9% [at 0.135 µM, 100% = signal doubled over neutral wells]
COc1ccc(CN(C)C(=O)CCN=C2NS(=O)(=O)c3ccccc32)c(OC)c1 -22.4% [at 0.015 µM, 100% = signal doubled over neutral wells]
O=C1Nc2ccccc2N(C(=O)c2ccc3ccccc3c2)C1c1nc2ccccc2[nH]1 (configuration not stated) -24.4% [at 11 µM, 100% = signal doubled over neutral wells]
CC1=C(C(=O)N2CCOCC2)CC(CC(=O)NCCCN(C)C)C(=O)N1CCCN1CCCC1=O (configuration not stated) -20.9%
Cc1cc(Br)ccc1NC(=O)CN(C)C(=O)C1CSC2(C)CCC(=O)N12 (configuration not stated) -12.1% [at 0.015 µM, 100% = signal doubled over neutral wells]
COc1ccc(S(=O)(=O)N2CCc3ccccc32)cc1C(=O)Nc1cccnc1 -10.3% [at 3.8 µM, 100% = signal doubled over neutral wells]
O=S(=O)(c1ccc(Cl)nc1)N1CCc2ccccc21 -28.1%
COc1cc(C(=O)O)ccc1OCc1ccccc1 -15.4% [at 0.42 µM, 100% = signal doubled over neutral wells]
CCc1ccc(N(C2C=CS(=O)(=O)C2)S(=O)(=O)c2ccccc2)cc1 (configuration not stated) -8.85% [at 0.015 µM, 100% = signal doubled over neutral wells]
CCCc1nnc2c(N(C)S(=O)(=O)c3ccc(C)cc3)nc3ccccc3n12 -17% [at 0.005 µM, 100% = signal doubled over neutral wells]
COc1ccc(Nc2c3c(nc4ccccc24)CCC3)cc1 -16.4% [at 0.046 µM, 100% = signal doubled over neutral wells]
c1csc(CNc2nc(Oc3ccncc3)c3sccc3n2)c1 -17.1% [at 0.0016 µM, 100% = signal doubled over neutral wells]
CN1CCCCC(NC(=O)c2ccccc2)C1=O (configuration not stated) -13.5% [at 0.42 µM, 100% = signal doubled over neutral wells]
COc1ccc(S(=O)(=O)Nc2ccc3c(c2)OCO3)cc1OC -21.1%
Cc1cccc(C)c1-n1nnnc1C1(C)CCC(=O)N1Cc1cccs1 (configuration not stated) 25.2%
CCOc1cc(CNc2cccc3[nH]c(C)nc23)ccc1OC -11.6% [at 0.0016 µM, 100% = signal doubled over neutral wells]
CCN(CC)C(=O)Cn1cc(C(=O)C(=O)N2CCN(Cc3ccccc3)CC2)c2ccccc21 -19.3%
CC(=O)N1CCN(c2nnc(-c3ccc(C)cc3)c3ccccc23)CC1 -19.3% [at 3.8 µM, 100% = signal doubled over neutral wells]
Cc1ncc(N=Nc2ccc(F)cc2)c(-c2ccc(Cl)cc2)n1 105%
CC(=O)Nc1nc(NCc2ccccc2Cl)n(-c2ccccc2)n1 -19.9% [at 0.135 µM, 100% = signal doubled over neutral wells]
COc1ccc(CCNC(=O)CCn2c(=O)c3cccn3c3cccnc32)cc1OC 27.2% [at 11 µM, 100% = signal doubled over neutral wells]

— PubChem BioAssay AID977607 (Broad Institute, 2014)
